Assay results reported in PubChem BioAssay.
Active and inactive are the calls of the source.

Legend:
[1] = biological target: Albumin (Bos taurus) (UniProt P02769); test: bovine serum albumin binders on microarray, profiling panel, artefact control for SMM control protein annotation, biochemical, small-molecule microarray, Alexa647 label, 635/667 nm fluorescence (AID 1118); settings: BSA-A647 binding, fluorescence 635 nm, higher = more signal;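 also: score merges 667 nm emission intensity and signal-to-noise per printed compound spot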
Albumin (Bos taurus), sequence (P02769 whole entry, looked up): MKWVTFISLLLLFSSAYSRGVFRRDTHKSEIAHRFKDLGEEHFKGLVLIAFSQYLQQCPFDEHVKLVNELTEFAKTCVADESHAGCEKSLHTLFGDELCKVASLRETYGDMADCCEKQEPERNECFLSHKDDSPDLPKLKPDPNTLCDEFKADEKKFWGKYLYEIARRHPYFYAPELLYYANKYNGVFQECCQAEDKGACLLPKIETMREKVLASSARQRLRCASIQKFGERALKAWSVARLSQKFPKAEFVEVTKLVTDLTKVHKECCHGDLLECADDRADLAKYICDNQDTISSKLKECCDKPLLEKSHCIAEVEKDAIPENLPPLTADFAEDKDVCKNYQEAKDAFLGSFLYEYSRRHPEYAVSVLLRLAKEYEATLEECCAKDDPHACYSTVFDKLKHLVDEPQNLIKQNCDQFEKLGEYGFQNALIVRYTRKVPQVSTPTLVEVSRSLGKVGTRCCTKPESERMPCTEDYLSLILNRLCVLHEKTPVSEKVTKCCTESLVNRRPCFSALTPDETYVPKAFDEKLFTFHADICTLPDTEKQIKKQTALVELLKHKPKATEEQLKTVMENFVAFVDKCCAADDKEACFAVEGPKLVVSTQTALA

[2] = small-molecule microarray binders of probe aXIP, primary screen, biochemical, NeuroSMM set, 635/667 nm fluorescence (AID 1119); settings: higher = more signal, called active from +8 up or from −8 down;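 also: probe is the protein aXip251-270 applied at 1 µg/mL to compound-printed slides; binding of probe to printed compounds measured as 667 nm fluorescence plus signal to noise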
[3] = small-molecule binders of probe aNOTCH3, primary screen, biochemical, small-molecule microarray, 635/667 nm fluorescence (AID 1120); settings: higher = more signal;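 also: probe is a biotin-tagged antibody raised against NOTCH3 rather than NOTCH3 protein; score merges spot fluorescence near 667 nm with spot signal to noise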
[4] = small-molecule binders of probe aNOTCH2, primary screen, biochemical, small-molecule microarray, 635/667 nm fluorescence (AID 1121); settings: higher = more signal;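 also: score merges feature fluorescence read at 667 nm with its signal to noise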
[5] = biological target: Carbonic anhydrase 2 (Homo sapiens) (UniProt P00918); test: CAII small-molecule binders, profiling panel, biochemical, small-molecule microarray, Alexa647-labelled CAII (AID 1122); settings: CAII-A647 binding fluorescence, higher = more signal
[6] = COS7 lysate on small-molecule microarray, probe aHis, 635 nm (AID 1123); settings: COS7 cell lysate, fluorescence, higher = more signal;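 also: z-score combines 667nm fluorescence intensity with signal-to-noise per printed compound spot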
[7] = compound binding in COS7 lysate, probe aLAP1, primary screen, cell lysate, small-molecule microarray (AID 1124); settings: probe aLAP1, fluorescence, higher = more signal;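 also: lysate comes from COS7 cells expressing LAP1 and is applied at 0.3 µg/mL; score merges spot fluorescence near 667 nm with signal-to-noise over triplicate slides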
[8] = tested on: Sam68 (KHDRBS1); test: Sam68 small-molecule binders, primary screen, biochemical, small-molecule microarray, 635 nm fluorescence (AID 1125); settings: small-molecule microarray binding, higher = more signal;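 also: score merges 667 nm channel intensity with signal to noise over triplicate slides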
[9] = tested on: Chordin-like protein 2 (CHRDL2); test: CHRDL2 small-molecule binders, primary screen, biochemical, small-molecule microarray, 635 nm fluorescence (AID 1126); settings: small-molecule microarray binding, fluorescence 635 nm; higher = more signal;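 also: printed compound slides probed with Chrdl2 protein at 4 µg/mL for 1 h at 4 C; score merges 667 nm emission intensity with signal to noise over three replicate slides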
[10] = biological target: Concanavalin-A (Canavalia ensiformis) (UniProt P02866); test: ConA small-molecule binders, primary screen, artefact control for SMM control protein annotation, biochemical, small-molecule microarray, Alexa647 label, 635 nm (AID 1127); settings: ConA-A647 binding fluorescence, higher = more signal;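 also: z combines 667 nm emission intensity with signal-to-noise across three replicate slides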
Concanavalin-A (Canavalia ensiformis), sequence (P02866 whole entry, looked up): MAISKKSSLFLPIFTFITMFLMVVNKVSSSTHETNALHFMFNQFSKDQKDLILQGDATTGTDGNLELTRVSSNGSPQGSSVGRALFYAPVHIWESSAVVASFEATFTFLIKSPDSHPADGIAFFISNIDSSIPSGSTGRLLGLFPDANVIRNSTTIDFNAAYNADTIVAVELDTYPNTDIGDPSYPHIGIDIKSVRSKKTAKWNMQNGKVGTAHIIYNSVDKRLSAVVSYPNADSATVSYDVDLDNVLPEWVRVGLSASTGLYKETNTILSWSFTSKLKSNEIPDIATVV

Row | SMILES | composite z-score [1] | composite Z-score [2] | composite z-score [3] | composite z-score [4] | composite z-score [5] | composite z-score [6] | composite z-score [7] | composite z-score [8] | composite z-score [9] | composite z-score [10]
1 | CC(C)N1C(=O)C[C@@](C(=O)NCCCN(C)C)(c2ccc([N+](=O)[O-])cc2)[C@H]1c1ccc(CO)cc1 | -0.0399 | 0.183 (inactive) | 0.0628 | -0.0698 | 0.573 | -0.185 | 0.0653 | -0.579 | -0.0507 | -0.158
2 | CC(=O)NCCCC[C@@H]1NC(=O)[C@@H]2C[C@H](C(=O)NCCCC[N+](C)(C)C)[C@H](c3ccc(O)cc3)N2C1=O | -0.763 | 0.0463 (inactive) | 0.271 | -0.0467 | 0.514 | 1.18 | -0.111 | 1.29 | 1.35 | 1.16
3 | COc1ccc(CN(C2=CC[C@@]3(C(N)=O)C(=O)C(Cl)=C(Cl)C(=O)[C@@]3(C#N)C2)S(=O)(=O)c2ccc(Br)cc2)cc1 | 1 | 0.317 (inactive) | -0.128 | -0.0273 | 0.863 | 1.84 | 0.834 | 0.295 | -1.54 | 0.0331
4 | CC(C)C[C@@H]1NC(=O)[C@@H]2C[C@H](C(=O)NCCCCCN)[C@H](c3ccc(O)cc3)N2C1=O | 0.85 | -0.285 (inactive) | -0.169 | -0.102 | 0.577 | 1.48 | 0.17 | 1.33 | 0.25 | 1.17
5 | CC1=C[C@@]2(CO)C(=O)[C@]3(CO3)[C@@H]1[C@H]1[C@]2(C)C=C(CO)C(=O)[C@]12CO2 | -0.123 | 0.817 (inactive) | 0.112 | -0.0795 | 0.497 | -0.255 | -0.274 | 0.369 | 0.397 | 0.301
6 | Cc1ccc(S[C@]2(C(=O)NCC(F)(F)F)CC(=O)N(C3CCCCC3)[C@@H]2c2ccc(CO)cc2I)cc1 | 0.488 | -0.132 (inactive) | -0.046 | -0.108 | 0.369 | 2.01 | 0.159 | 1.3 | 0.0471 | 0.955
7 | C[C@@H]1NC(=O)[C@@]23C(=O)N[C@@H](Cc4ccccc4)C2[C@H](C)[C@@]2(C)O[C@H]2C3/C=C/C/C=C\CNC(=O)[C@@H]2CCCN2C1=O (stereo not given in full) | -0.397 | -0.433 (inactive) | -0.078 | -0.139 | 0.742 | -0.0175 | -0.11 | -1 | 0.18 | -0.327
8 | COc1cc2c(cc1OC)CN(C(=O)[C@@H]1[C@H]3C(=O)O[C@H](c4ccccc4)[C@H](c4ccccc4)N3[C@H](c3ccc(OCCO)cc3)[C@@]13C(=O)Nc1ccccc13)CC2 | 0.299 | 0.817 (inactive) | 0.131 | -0.114 | 0.634 | 2.25 | 0.141 | 1.31 | 0.508 | 1.15
9 | C=CCC(OC(C)=O)[C@@H]1[C@@H](N(Cc2cccc3ccccc23)C(=O)Cc2ccc(OC)cc2)c2cc(OCCCO)ccc2N1C(=O)c1ccc2ccccc2n1 (stereo not given in full) | 0.249 | 0.397 (inactive) | 0.0224 | -0.0515 | 0.189 | 0.979 | 0.449 | 0.404 | 0.173 | -0.212
10 | CCCCC=C[C@@H](NC(=O)c1ccc(-c2ccccc2)cc1)c1ccccc1 | 0.43 | 0.516 (inactive) | 0.112 | 0.0065 | 0.641 | 1.08 | 1.01 | 1.07 | -0.309 | 0.933
11 | C=CCN1Cc2ccccc2[C@H]2OC(c3ccc(OCCCO)cc3)=N[C@@]2(CC=C)C1=O | -0.405 | 0.911 (inactive) | 0.133 | 0.007 | 0.418 | 2.78 | 0.373 | 1.31 | 1.39 | 0.85
12 | C#CCN([C@@H](Cc1ccc(O)cc1)C(=O)OC)[C@@H](/C=C/C1CC1)[C@H](O)Cc1ccccc1 | -0.865 | -0.0582 (inactive) | -0.0567 | -0.172 | -0.303 | 0.071 | 0.0995 | -0.0361 | 0.523 | -0.58
13 | [N-]=[N+]=NCc1ccccc1[C@H]1OC(c2ccc(OCCCO)cc2)=N[C@@]1(CCS(=O)(=O)c1ccccc1)C(=O)N1CCCCC1 | 1.05 | 0.32 (inactive) | 0.268 | 0.0562 | 0.753 | 2.83 | 0.512 | 1.31 | -0.565 | 1.2
14 | CN(C)CCCCNC(=O)[C@@H]1C[C@@H]2C(=O)N[C@@H](Cc3ccccc3)C(=O)N2[C@@H]1c1cccc(OCCO)c1 | -0.0493 | 1.1 (inactive) | -0.239 | -0.153 | 0.74 | 2.59 | 1.11 | 1.06 | 1.08 | 1.07
15 | COc1cc(CO)cc(I)c1O[C@H]1C=C(C(=O)NCCO)C[C@@H](NCc2ccc(F)cc2)[C@@H]1O | -1.03 | 0.328 (inactive) | -0.118 | -0.148 | 0.223 | 0.369 | 0.205 | 0.352 | 0.306 | 0.0901
16 | COCCOC(=O)N1C(=O)[C@@]2(c3cc(C#CC4=CCCCC4)ccc31)[C@H](c1ccccc1OCCO)N1[C@H](c3ccccc3)[C@H](c3ccccc3)OC(=O)[C@H]1[C@@H]2C(=O)Nc1nc2ccccc2s1 | 0.526 | -0.243 (inactive) | 0.158 | -0.0047 | 0.236 | 1.06 | -0.375 | 1.32 | 0.454 | 1.15
17 | [N-]=[N+]=Nc1ccccc1[C@@H]1OC(c2ccc(OCCCO)cc2)=N[C@]1(Cc1ccccc1)C(=O)NCC(O)CO (stereo not given in full) | 0.937 | 0.66 (inactive) | 0.453 | 0.178 | 0.765 | 3.2 | 1.14 | 0.897 | -0.638 | 0.468
